Bioassay records from PubChem.
Rows were chosen to be rich in hits. Some 5.7% of all compounds tested hit in one or more screens of this group.
Giardia killer: Small Molecules that selectively kill Giardia lamblia: qHTS; Giardia lamblia trophozoite viability; activity change, % at 7.66 µM, hits read low; 340,000 compounds, 0.15% hits; AID 540267, 2011; in the data active = activity change below about -80%; inconclusive = between about -30% and that limit;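 also: parasites exposed to compound for two days anaerobically before the ATP read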
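Viability, read as ATP luminescence: trophozoites at 100 cells/well, compound added, 48 hrs anaerobic at 37 deg C, then 15-30 min room-temperature development before reading.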
Nrf2 block: Nrf2 qHTS screen for inhibitors; A549 ARE-Fluc reporter, luciferase luminescence, 18-24 h; Potency, µM (doses to about 46 µM), for inactives: top-dose activity change, negative = inhibition, hits mostly inhibitors; 360,000 compounds, 2.1% hits; AID 504444, 2011; also: potency is read from the fitted curve at half-maximal effect; nearly all actives have a fitted effect of over 60% in size
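A549 ARE_Fluc cells (5000/well, 5% FBS OPTI-MEM) pre-incubated 2 h, then treated with compounds 18-24 h at 37C/5% CO2 in concentration-response. CellTiter-Fluor viability read first; BugLite luciferase luminescence after 15 min at room temperature gives Nrf2 activity.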
A549 viability: Nrf2 qHTS screen for inhibitors: counterscreen for cytotoxicity; Potency, µM (top dose mostly 46 µM), for inactives: at the top dose activity change, negative = cytotoxicity, usual class: inhibitors; 390,000 compounds, 0.16% hits; A549 ARE-Fluc cells, CellTiter-Fluor viability, 18-24 h; also: potency is read from the fitted curve at half-maximal effect
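A549 ARE-Fluc cells in 5% FBS OPTI-MEM, 5000 cells/well, rested 2 h then exposed to compounds in concentration-response for 18-24 h at 37 °C. Viability by CellTiter-Fluor fluorescence (Ex 405/Em 525) after 30 min; luciferase luminescence (BugLite, 15 min, RT) read afterwards.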
KB-V1 MDR tox: qHTS assay for MDR1-selective chemotherapeutics: Primary screen using the drug-selected MDR subline cells KB-V1. KB-V1 MDR cells viability, CellTiter-Glo, 72 h. Potency, µM (titrated, usually from 46.1 µM), most hits filed as cytotoxic. 400,000 compounds, 3.4% hits; also: potency is read from the fitted curve at half-maximal effect; nearly all actives have a fitted effect of over 60% in size
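Cytotoxicity toward P-gp-expressing KB-V1 cells was determined as loss of CellTiter-Glo luminescence after 72 h at 37 degrees C. Compounds were tested in quantitative HTS format across a concentration range, with curves fitted to normalized data.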
KB-3-1 cytotox: qHTS assay for MDR1-selective chemotherapeutics: Primary screen using the parental adenocarcinoma cell KB-3-1 | KB-3-1 viability, CellTiter-Glo ATP luminescence, 72 h | Potency, µM (top dose mostly 46.1 µM), usual class: cytotoxic | 400,000 compounds, 1.4% hits; also: potency is read from the fitted curve at half-maximal effect; nearly all actives have a fitted effect of over 60% in size
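Parental KB-3-1 adenocarcinoma cells in phenol-red-free DMEM with 10% FBS were pin-treated with compounds at several concentrations, incubated 72 h at 37 °C, and viability read by CellTiter-Glo luminescence; concentration-effect curves were fitted after normalization.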
PI4K2A inh: qHTS for small molecular inhibitors of PI4K2A; purified PI4K2A, ADP-Glo luminescence, 1 h; stronger effect = lower value; Phosphatidylinositol 4-kinase type 2-alpha (Homo sapiens), Q9BTU6; AID 1346378, 2018; activity change, negative = inhibition, % at 76.9 µM; 420,000 compounds, 0.13% hits; in the data active = activity change below about -50%; inconclusive = mostly about -30% to -49%;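 also: -100% = wells without enzyme as full effect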
Target sequence (Q9BTU6 whole entry, looked up): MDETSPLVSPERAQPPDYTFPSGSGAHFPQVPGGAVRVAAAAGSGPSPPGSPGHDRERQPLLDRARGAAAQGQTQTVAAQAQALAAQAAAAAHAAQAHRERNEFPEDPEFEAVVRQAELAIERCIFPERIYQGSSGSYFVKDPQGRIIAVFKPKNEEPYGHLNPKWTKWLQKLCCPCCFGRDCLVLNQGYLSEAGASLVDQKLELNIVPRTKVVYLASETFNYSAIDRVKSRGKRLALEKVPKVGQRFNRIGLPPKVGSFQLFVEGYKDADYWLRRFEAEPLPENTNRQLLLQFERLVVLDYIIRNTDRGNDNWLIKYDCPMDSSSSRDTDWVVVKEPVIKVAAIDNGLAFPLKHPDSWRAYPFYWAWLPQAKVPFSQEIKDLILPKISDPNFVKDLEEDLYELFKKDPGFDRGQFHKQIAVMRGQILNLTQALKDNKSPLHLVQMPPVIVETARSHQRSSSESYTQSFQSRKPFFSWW
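ADP-Glo luminescence measured ADP generated by PI4K2A enzyme (4 ug/mL before mixing) with 1.2 mM PI substrate (pre-mix) and 300 microM ATP (pre-mix). Tris pH7.5 buffer with MgCl2, Triton X-100; 1 h reaction at ambient temperature.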
* marks the source's active call; other numbers are inactive results; i = inactive; u = inconclusive; x = not tested or not shown; [ ] = dose if it differs, or a comment. Unless noted, calls follow the shape of the dose curve; as a rule, active = well fitted curve in the direction sought with a large enough effect; inconclusive = small, poorly fitted or top-dose-only effect, or another doubt; inactive = no such curve, though single readings can be large; an effect the other way counts as inactive or inconclusive. Unless noted, % is scaled to controls: 0 for no effect and ±100 for the full control effect.

SMILES	Giardia killer	Nrf2 block	A549 viability	KB-V1 MDR tox	KB-3-1 cytotox	PI4K2A inh
Cc1ccc(S(=O)(=O)N[C@@H](Cc2ccccc2)C(=O)CCl)cc1	14.1	18.4µM*	-10.1%	u	u	34.4
O=C(NCCNc1cc(Cl)ccc1[N+](=O)[O-])c1ccco1	3.6	12.6%	-3.6%	i	u	7.4
Nc1c(Cl)ncnc1NCCc1ccc(O)cc1	23.2	5.8µM*	-18.7%	u	u	1.2
Cc1cc(NC(c2nnc(-c3ccccc3)o2)c2ccccc2F)ccc1Br (stereo not given)	x	7.1%	-6.3%	i	u	-3.3
Cc1ccc(CNC(=O)CCS(=O)(=O)c2ccc3c(c2)CC(C)N3C(=O)C2CC2)cc1 (stereo not given)	4.3	u	-9.8%	i	20.6µM*	-4.1
CN1CC(c2ccccn2)C2(SC(=S)N(Cc3ccccc3)C2=O)C12C(=O)Nc1ccccc12 (stereo not given)	-6.0	23.1µM*	0.5%	u	i	3.2
Cc1nn(-c2ccccc2)c2sc(C(=O)N3CCN(Cc4ccc(F)cc4)CC3)cc12	x	x	x	x	x	0.0
CN(C)c1ccc(-c2ccnc3c2CC(C)(C(=O)NCc2ccco2)O3)cc1 (stereo not given)	x	x	x	i	u	-1.6
COc1ccc(C(=O)c2sc3nc(C)cc(-c4cccs4)c3c2N)cc1	-15.4	u	u	i	i	-5.2
O=C1CCCc2cc(S(=O)(=O)NCC3CCC(C(=O)Nc4ccc(Cl)cc4)CC3)ccc2N1 (stereo not given)	x	x	5.2%	i	i	-1.9
CC1CCC2(CC1)CCC2NCc1ccc(Cl)c(Cl)c1 (stereo not given)	x	x	x	x	x	1.7
Cc1ccc(-c2nnc(SCC(=O)Nc3ccc4c(c3)OCCO4)n2-c2ccc(Cl)cc2)cc1	x	x	x	x	x	-7.3
COc1ccc(OC)c(NS(=O)(=O)c2ccc(NC(=O)C3COc4ccccc4O3)cc2)c1 (stereo not given)	-13.0	16.4µM*	-20.1%	u	i	1.0
Oc1ccc(COCc2ccccc2)c2cccnc12	-2.9	u	0.1%	u	u	-6.5
CC(=O)Nc1ccc(/C=C2\C=Cc3ccccc32)cc1	x	x	x	i	i	x
CC(C)CNS(=O)(=O)c1ccc(CCC(=O)N2CCN(c3ccc(F)cc3)CC2)cc1	-20.6	-17.8%	-0.9%	i	i	8.0
COc1ccc(OC)c(-c2nc(C(=O)NCC3CCCO3)cc3c2[nH]c2ccccc23)c1 (stereo not given)	-14.6	u	-1.8%	u	i	5.6
Cc1cc(Cl)ccc1OCC(=O)Nc1ccccc1N1CCOCC1	-7.5	u	-27.7%	14.6µM*	u	6.8
CCCc1nnc(NC(=O)c2nc(S(=O)(=O)Cc3cccc(C)c3)ncc2Cl)s1	22.1	0.2%	-13.1%	i	i	-26.8
O=C(N/N=C/c1ccsc1)c1cc(-c2ccncc2)nc2ccccc12	3.7	11.7%	-6.7%	8.2µM*	2.59µM*	-3.8
Cc1nc2ccccn2c1C(=O)CSc1ccccc1Cl	14.1	x	-4.1%	16.4µM*	u	-7.5
Cc1ccc(-c2ccnc(N3CCC(C(N)=O)CC3)n2)cc1	x	x	x	i	i	x
Cc1ccc(-n2[nH]c(C)c(N=Nc3cccc(-c4cccc(C(=O)O)c4)c3O)c2=O)cc1C	x	x	x	x	x	-8.3
COc1ccc(NC(=O)C(OC(=O)CNC(=O)c2ccccc2)c2ccccc2)cc1F (stereo not given)	x	13.2%	2.5%	x	x	-2.4
COc1cnc(-c2ccccn2)nc1Oc1cccc(Cl)c1	-25.6	-0.4%	0.2%	6.51µM*	i	-7.3
SMILES	Giardia killer	Nrf2 block	A549 viability	KB-V1 MDR tox	KB-3-1 cytotox	PI4K2A inh
Cc1ccc(-c2ccc(C3C4C=CCC(C)C4C(=O)N3Cc3ccccc3)c(F)c2)cc1 (stereo not given)	-20.1	-4.2%	11.3%	x	x	x
CCn1c(SCC(=O)N2CCN(c3ccc(F)cc3)CC2)nc2ccccc2c1=O	-4.8	0.3%	4.6%	u	i	1.8
CN(C)CCCNc1cc(O)c2ncccc2c1	7.7	5.17µM*	10.3µM*	u	u	u
Cc1oc(-c2ccc(Cl)cc2)nc1CSCC(=O)NCCCN1CCOCC1	-16.3	u	-16.5%	16.4µM*	i	1.5
CCn1cc(S(=O)(=O)N2CCN(c3ccc(Cl)cc3)CC2)cn1	0.0	11.6µM*	-13.5%	u	u	2.7
CSc1ccc(CCNC(=O)Cn2ncn3c(cc4ccccc43)c2=O)cc1	x	10.6%	1.4%	x	x	-2.0
CCOC(=O)c1c(C)cc2c(CO)n[nH]c(=O)c2c1C	x	x	x	0.82µM*	i	3.5
CCOc1cc(N2CCOCC2)c(OCC)cc1NC(=O)c1nn(CC)c(=O)c2ccccc12	20.8	-4.2%	1.3%	3.66µM*	u	-5.4
C[C@@H]1C(=O)N2N=Cc3cc4ccccc4cc3[C@H]2N2N=Cc3cc4ccccc4cc3[C@@H]12	x	x	x	x	x	-7.3
O=C(OCc1cn(Cc2cccc(F)c2)nn1)N1CCOCC1	x	x	x	x	x	-0.7
O=C(CN1/C(=C(/O)c2ccccc2)C(=O)c2ccccc2S1(=O)=O)c1ccccc1	-2.3	u	u	1.46µM*	u	-2.4
Cc1ccc(-c2[nH]ncc2CNCc2ccc(CN(C)C)cc2)cc1	12.1	4.7%	u	i	i	x
Cc1cc(C(=O)CN2C(=O)C(=O)N(C3CCCC3)C2=O)c(C)n1CCc1ccccc1	-12.4	18.4µM*	-5.2%	u	u	-6.2
CC1(C)CC(=O)N(CC(=O)N2CCN(c3cccc(C(F)(F)F)c3)CC2)c2ccccc2S1(=O)=O	x	x	x	x	x	-3.0
CN(Cc1nccn1C)C(=O)c1cc(COc2cccc(C(F)(F)F)c2)on1	9.9	-6.4%	u	i	i	6.4
COc1ccc(OC)c2c1C(=O)C(Cl)=C(Cl)C2=O	-14.9	-2.7%	u	5.17µM*	5.8µM*	-5.4
COc1ccccc1C(CNC(=O)c1cccc(S(=O)(=O)N2CCCc3ccccc32)c1)N(C)C (stereo not given)	5.8	2.9%	-6.9%	5.8µM*	i	8.2
O=C(Nc1ccc(F)cc1)OC1CC2CC1[C@H]1CCCCN1[C@H]2Cc1ccccc1 (stereo not given in full)	x	x	x	x	x	1.0
CC1CCC2(CCC(=O)N2CCCO)CC1 (stereo not given)	x	x	x	x	x	-1.5
